Measurements reported in PubChem BioAssay (NCI).
About 79,000 compounds went through this panel and 15% of them were active in at least one assay; those are over-represented in the sample as a whole. No stated cut-off is given here; in the data, active means growth inhibition above about 70%; inactive means the rest.

Legend:
[1] = NCI Yeast Anticancer Drug Screen. Data for the rad50 strain (AID 155);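 further: 0% = growth of vehicle-only cultures of the same strain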; conditions: S. cerevisiae rad50 strain growth inhibition; at 50.0 µM; stronger effect = higher value
Procedure, shortened: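 Inhibition values express reduced yeast growth in compound-treated cultures relative to vehicle-treated controls.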

[2] = NCI Yeast Anticancer Drug Screen. Data for the sgs1 mgt1 strain (AID 161);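 further: 0% = growth of cultures given vehicle only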; conditions: S. cerevisiae sgs1 mgt1 strain, at 50.0 µM, stronger effect = higher value
Procedure, shortened: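 Percent growth inhibition was derived by comparing compound-exposed mutant yeast with vehicle-exposed cultures. The strain carries alterations in DNA damage repair.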

[3] = NCI Yeast Anticancer Drug Screen. Data for the cln2 rad14 strain (AID 165);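 further: 0% = growth equal to vehicle treated cultures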; conditions: S. cerevisiae cln2 rad14 strain, at 50.0 µM, stronger effect = higher value
Procedure, shortened: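 Readout is yeast growth inhibition versus vehicle-treated controls, using a strain with cln2 and rad14 alterations exposed to compound.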

[4] = NCI Yeast Anticancer Drug Screen. Data for the bub3 strain (AID 167); conditions: S. cerevisiae bub3 mutant strain, at 50.0 µM, stronger effect = higher value
Procedure, shortened: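 Steps: expose the mutant yeast strain to compound; grow alongside vehicle-treated cultures; measure growth; express inhibition against the vehicle cultures.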

[5] = NCI Yeast Anticancer Drug Screen. Data for the mlh1 rad18 strain (AID 175); conditions: S. cerevisiae mlh1 rad18 strain growth inhibition; at 50.0 µM; stronger effect = higher value
Procedure, shortened: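 Genetically defined yeast (DNA repair-deficient) exposed to compounds; growth inhibition determined relative to vehicle.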

Measured: growth inhibition

OC(c1ccccc1)C(c1ccccc1)N1CCOCC1 (centres undefined)
inactive: [1] -8.45% | [2] -1.3% | [3] 1.65% | [4] 7.9% | [5] 9.75%

CCOP(=S)(Oc1ccccc1[N+](=O)[O-])c1ccccc1 (centres undefined)
inactive: [1] 6.85% | [2] 12.6% | [3] 25.8% | [4] 18.9% | [5] 10.2%

CN1C2CCC1CC(OC(=O)/C=C\c1ccccc1)C2 (centres undefined)
inactive: [1] 29% | [3] 1.95% | [4] 8.45% | [5] 9.6%

CCCCC1(CCSC(=S)OCC)C(=O)NC(=O)NC1=O
inactive: [1] 12.6% | [2] 1.55% | [3] -36.4% | [4] -2.7% | [5] -11.8%

N#CC1(c2ccccc2)CCN(C2(c3ccccc3)CCCCC2)CC1
inactive: [1] -23.4% | [2] -5.7% | [3] 4.25% | [4] -3.55% | [5] -30.1%

CCCOP1(=O)C=C(O)C(Cl)=C(C)C1 (centres undefined)
inactive: [1] -32.5% | [2] -42.8% | [3] -12.8% | [4] -19.4% | [5] -46.8%
